Results filed as inconclusive are left out. Entries that show only a call come without a potency. A number with no mark means an inactive call. Activity calls are given as the source filed them. Calls come from the whole dose curve; as a rule, active = well fitted cell-killing curve with a large enough effect; inconclusive = small, poorly fitted or top-dose-only effect; inactive = flat fitted curve, though single readings scatter.
Potency is the fitted concentration of half-maximal effect.

The assay in a line: qHTS of pediatric cancer cell lines to identify multiple opportunities for drug repurposing: Primary screen for BT-37 cells (AID 1347094). The following applies: BT-37 viability, CellTiter-Glo luminescence, 48 h; series mostly up to 57.3 µM. From the text:
Drug repurposing or repositioning has been offered as a strategy for drug development in oncology programs. This approach has special potential for childhood cancers and other rare or orphan diseases, where the expected return on new drug development has been a disincentive to pharmaceuticals. […] In this project we exploit the poly-pharmacology of drugs to discover new indications via phenotypic screening of a panel of 19 well-characterized cell lines derived from solid tumors seen in children and adolescents. The goal is to identify approved drugs with previously unrecognized anticancer properties that has the potential to reveal new mechanisms and biological processes involved in carcinogenesis or drug resistance. We employed a titration-based paradigm (quantitative high-throughput screening or qHTS), where all compounds were tested at multiple concentrations for their effect on cell viability. Concentration-response curves (CRCs) were derived directly from the primary screen, and both potency and efficacy values were used to identify compounds with robust bioactivity profiles. We screened the NIH Chemical Genomics Center (NCGC) Pharmaceutical Collection (NPC) and Mechanism Interrogation Plate (MIPE) small molecule collections of approved and investigational compounds against these cell lines; and measured metabolically active cells after 48 hours of compound treatment as a proxy for cell viability. […] Assay Submitter: Nathalia J. Martinez, National Center for Advancing Translational Sciences, National Institutes of Health, Rockville, MD, USA; email: natalia.martinez@nih.gov Shen, M et al. Quantitative high-throughput phenotypic screening of pediatric cancer cell lines identifies multiple opportunities for drug repurposing. Oncotarget 2017 Dec 19;9(4):4758-4772. PMID 29435139.
The cells were obtained from University of North Carolina (UNC), Pediatric Preclinical Testing Program (PPT), and Coriell Institute (CI). qHTS cell viability assay: Cells were assayed in growth media at a density of 500-1,000 cells/well. Five microliters of cells were dispensed into 1,536-well, white, solid-bottom, TC-treated plates (Greiner Bio One) using a multidrop dispenser and incubated at 37 degrees C, 5% CO2, under a humidified atmosphere for 5 hours. Twenty-three nanoliters of compounds and controls (neutral control DMSO or positive control bortezomib at final concentration of 2.3 µM) were subsequently transferred by Kalypsys pintool. For primary screens, the MIPE collection was tested at 11-point dilutions (final concentrations range from 0.78 nM to 46 µM) and the NPC collection at 8-point dilutions (final concentrations range from 0.59 nM to 46 µM). Compounds tested in follow-up screens were assayed at 11-point dilutions. Cells were incubated for 48 hours, followed by addition of 3 µL of CellTiter-Glo (Promega). After a 15 min incubation at room temperature, samples were analyzed for luminescence intensity using a ViewLux High-throughput CCD imager equipped with clear filters.
Take `COc1ccc2cc1Oc1cc3c(cc1OC)CC[N+](C)(C)[C@H]3Cc1ccc(cc1)Oc1c(OC)c(OC)cc3c1[C@@H](C2)[N+](C)(C)CC3`: the Potency result was “inactive”. The same measure, in the same setting: for `c1ccc(CN(CC2=NCCN2)c2ccccc2)cc1` the value was “inactive”; for `CC1=C(CC(=O)O)c2cc(F)ccc2/C1=C\c1ccc(S(C)=O)cc1` (stereo not given), “inactive”; for `CN(C)CCCO[C@@H]1[C@H]2OC(C)(C)O[C@H]2O[C@@H]1C(O)CO` (stereo not given in full), “inactive”. As for `C[C@]12CC[C@@H]3c4ccc(O)cc4CC[C@H]3[C@@H]1CCC2=O`, the Potency result was “inactive”.

Take `Nc1ccc(S(=O)(=O)Nc2ccc(Cl)nn2)cc1`: the Potency result was “inactive”.

As to `CC(CN1c2ccccc2Sc2ccccc21)N(C)C` (stereo not given), the Potency result was “inactive”. For the molecule `N[C@@H](CSSC[C@H](N)C(=O)O)C(=O)O`, the activity change, negative = cytotoxic is 3.9% [at 0.745 µM]. Consider `COc1ccc(S(=O)(=O)Nc2nnc(CC(C)C)s2)cc1`, for which the Potency entry was “inactive”. `C[C@@H]1C[C@H]2[C@@H]3C[C@H](F)C4=CC(=O)C=C[C@]4(C)[C@@]3(F)[C@@H](O)C[C@]2(C)[C@@]1(O)C(=O)CO`: the Potency entry was “inactive”. In the case of `CC(=O)CCC(=O)O`, the Potency entry is “inactive”.

Consider `CCCCc1ncc(/C=C(\Cc2cccs2)C(=O)O)n1Cc1ccc(C(=O)O)cc1`, for which the Potency entry is “inactive”. Turning to `Cc1ccc(C(C)C)cc2c(C)ccc1-2`, the Potency result is “inactive”. Take `O=C1O[C@H](CO)[C@@H](O)[C@H](O)[C@H]1O`: the Potency result is “inactive”. Consider `O=S(=O)(O)c1cc(I)c(O)c2ncccc12`, for which the Potency entry is “inactive”.

With `CC[C@H]1CN2CCc3cc(OC)c(OC)cc3[C@@H]2C[C@@H]1C[C@H]1NCCc2cc(OC)c(OC)cc21`, the Potency was 0.389 µM (active). On to `Cc1ncc(COP(=O)(O)O)c(C=O)c1O`, for which the Potency result is “inactive”. As for `CCOc1ccc2ccccc2c1C(=O)N[C@@H]1C(=O)N2[C@@H]1SC(C)(C)[C@@H]2C(=O)O`, the Potency result was “inactive”. As to `Nc1cc(=O)[nH]c(N)n1`, the Potency entry was “inactive”.

As to `NC(=O)c1ncn([C@@H]2O[C@H](CO)[C@@H](O)[C@H]2O)c1N`, the Potency entry was “inactive”. As to `NC(CSCC(=O)O)C(=O)O` (stereo not given), the Potency result is “inactive”. `CCN(CC)C(C)CN1c2ccccc2Sc2ccccc21` (stereo not given): the Potency result was “inactive”. As for `CCCCN(CCCC)CCCOC(=O)c1ccc(N)cc1`, the Potency entry was “inactive”. Take `O=C1NC(=O)[C@@]2(CCOc3ccc(F)cc32)N1`: the Potency entry was “inactive”. `Cc1ncc([N+](=O)[O-])n1CC(O)CCl` (stereo not given): the Potency result was “inactive”. As to `Cn1cc[nH]c1=S`, the Potency result is “inactive”. In the case of `CCOC(CN1CCN(CC(C)C(=O)c2ccccc2)CC1)c1ccccc1` (stereo not given), the Potency entry is “inactive”.

Regarding `O=c1cc(CO)occ1O`, the Potency result is “inactive”. Same read-out and setting: for `CC1(C)OC(=O)NC1=O` the value was “inactive”. On to `CCCCCCCCCCCCCCCCCCOCC(O)CO` (stereo not given), for which the Potency result is “inactive”. Regarding `O=C1c2c(O)cccc2Cc2cccc(O)c21`, the Potency result was “inactive”. As for `COc1ccc2[nH]c(S(=O)Cc3ncc(C)c(OC)c3C)nc2n1` (stereo not given), the Potency entry was “inactive”. Same read-out and setting: for `CC(C)(C)NCC(O)COc1ccc(NC(=O)NC2CCCCC2)cc1` (stereo not given) the value was “inactive”.

As to `COC(=O)C1=C(C)NC(C)=C(C(=O)OC)C1c1ccccc1[N+](=O)[O-]`, the Potency result was “inactive”. `NC(=O)NC(=O)Cc1ccccc1`: the Potency entry is “inactive”. Turning to `COc1ccc2c(c1)C(=O)N(CCc1ccc(S(=O)(=O)NC(=O)NC3CCCCC3)cc1)C(=O)C2(C)C`, the Potency result is “inactive”. For `OC[C@H]1O[C@@H](O[C@@H]2[C@@H](CO)O[C@](O)(CO)[C@H]2O)[C@H](O)[C@@H](O)[C@H]1O`, the Potency result was “inactive”. `CC12CCC(CC1)C(C)(C)O2`: the Potency result is “inactive”. `CSc1ccc2c(c1)N(CCC1CCCCN1C)c1ccccc1S2` (stereo not given): the Potency is 24.6 µM (active). In the case of `Cc1cc2nc3c(=O)[nH]c(=O)nc-3n(C[C@H](O)[C@H](O)[C@H](O)CO)c2cc1C`, the Potency result is “inactive”.

For the origin of these results see PubChem BioAssay (NCATS).
